# Measurements as given in the supplement of paper PMC10849652.
# About 7,900 targets were measured; listed, in parts, are those with a hit and a random draw of the rest. About 0.6% of all pairs of compound and target were hits. Values without a mark were called inactive.
# Experiments:
# Test in all cases: log2 fold change, soluble protein after heating vs DMSO (PISA); higher = thermal stabilisation; K562 cells, 10 uM, 30 min; active = over 0.2 and 3.5 SD of the protein, either way, in both replicates (recomputed)
# [1] = compound: COC1=CC=C(C=C1)CN2C=CC3=C2C=C(C=C3)C(=O)NO
# How it was run: (§1)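 K562 cells at 2×10^6 cells/mL were treated with 10 μM compound for 30 min. Aliquots were heated for 3 min across 48°C-58°C, pooled, and extracted in PBS with 0.5% NP-40 at 4°C; soluble protein was the supernatant after 21,000xg for 90 min. Soluble protein was quantified by TMTpro 16plex LC-MS/MS with channel sums equalised, and reported as log2 fold change in thermal stability against DMSO controls, with values from duplicates.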
# [2] = compound: CON(C)C(=O)N1N=C(c2cc(F)ccc2F)S[C@@]1(CCCN)c1ccccc1 [filanesib]
# How it was run: as §1
# [3] = compound: CO[C@H]1C[C@@H]2CC[C@@H](C)[C@@](O)(O2)C(=O)C(=O)N2CCCC[C@H]2C(=O)O[C@H]([C@H](C)C[C@@H]2CC[C@H](n3cnnn3)[C@H](OC)C2)CC(=O)[C@H](C)/C=C(\C)[C@@H](O)[C@@H](OC)C(=O)[C@H](C)C[C@H](C)/C=C/C=C/C=C/1C [zotarolimus]
# How it was run: as §1
# [4] = compound: COc1cc(C(=O)O)ccc1NC(=O)[C@@H]1N[C@@H](CC(C)(C)C)[C@](C#N)(c2ccc(Cl)cc2F)[C@H]1c1cccc(Cl)c1F [idasanutlin]
# How it was run: as §1
# [5] = compound: COc1cc(Nc2ncc3c(n2)-c2ccc(Cl)cc2C(c2c(F)cccc2OC)=NC3)ccc1C(=O)O [alisertib]
# How it was run: as §1
# [6] = compound: COc1cc2nc(-c3cc(F)ccc3O)nc(N[C@@H]3CNC[C@H]3C(C)(C)O)c2cc1OC
# How it was run: as §1
# [7] = compound: COc1cc2ncnc(Nc3ccc(F)c(Cl)c3)c2cc1OCCCN1CCOCC1 [gefitinib]
# How it was run: as §1
# [8] = compound: COc1cccc2cc(-c3nc([C@H]4CC[C@H](C(=O)O)CC4)n4ncnc(N)c34)[nH]c12
# How it was run: as §1
# [9] = compound: CS(=O)(=O)CCNCc1ccc(-c2ccc3ncnc(Nc4ccc(OCc5cccc(F)c5)c(Cl)c4)c3c2)o1 [lapatinib]
# How it was run: as §1
# [10] = compound: CS(=O)(=O)N1CCN(Cc2cc3nc(-c4cccc5[nH]ncc45)nc(N4CCOCC4)c3s2)CC1 [pictilisib]
# How it was run: as §1
# [11] = compound: CS(=O)(=O)c1ccc(-c2cnc(N)c(C(=O)Nc3ccccc3)n2)cc1
# How it was run: as §1
# [12] = compound: C[C@@H](Oc1cc(-c2cnn(C3CCNCC3)c2)cnc1N)c1c(Cl)ccc(F)c1Cl [crizotinib]
# How it was run: as §1
# [13] = compound: C[C@@H]1COCCN1C2=NC(=NC(=C2)C3(CC3)S(=O)(=O)C)C4=C5C=CNC5=CC=C4
# How it was run: as §1
# [14] = compound: C[C@H](C1=CC=C(C=C1)C(=O)NC2=C3C=CNC3=NC=C2)N
# How it was run: as §1
# [15] = compound: C[C@H](Nc1ncnc2nc[nH]c12)c1cc2cccc(Cl)c2c(=O)n1-c1ccccc1 [duvelisib]
# How it was run: as §1
# [16] = compound: Cc1cc(Nc2cc(CN3CCOCC3)c3nc(C)c(Cc4ccc(Cl)cc4F)n3n2)n[nH]1 [gandotinib]
# How it was run: as §1
# [17] = compound: Cc1cc(Nc2cc(N3CCN(C)CC3)nc(Sc3ccc(NC(=O)C4CC4)cc3)n2)n[nH]1 [tozasertib]
# How it was run: as §1
# [18] = compound: Cc1cc(SCc2sc(-c3ccc(C(F)(F)F)cc3)nc2C)ccc1OCC(=O)O
# How it was run: as §1
# [19] = compound: Cc1ccc(-n2nc(C(C)(C)C)cc2NC(=O)Nc2ccc(OCCN3CCOCC3)c3ccccc23)cc1 [doramapimod]
# How it was run: as §1
# [20] = compound: Cc1ccc(C(=O)N(CCCN)[C@@H](c2nc3cc(Cl)ccc3c(=O)n2Cc2ccccc2)C(C)C)cc1 [ispinesib]
# How it was run: as §1
# UniProt Q13889, sequence (Q13889 whole entry, looked up): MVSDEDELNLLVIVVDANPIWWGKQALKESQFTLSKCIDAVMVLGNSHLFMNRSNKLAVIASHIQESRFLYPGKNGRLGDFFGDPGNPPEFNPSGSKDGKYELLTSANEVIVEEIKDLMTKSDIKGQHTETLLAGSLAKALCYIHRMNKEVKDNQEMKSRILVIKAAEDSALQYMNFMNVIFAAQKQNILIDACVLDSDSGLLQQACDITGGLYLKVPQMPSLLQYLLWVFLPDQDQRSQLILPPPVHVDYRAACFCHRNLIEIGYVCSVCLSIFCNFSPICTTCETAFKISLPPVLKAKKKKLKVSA
# UniProt Q86UX7, sequence (Q86UX7 whole entry, looked up): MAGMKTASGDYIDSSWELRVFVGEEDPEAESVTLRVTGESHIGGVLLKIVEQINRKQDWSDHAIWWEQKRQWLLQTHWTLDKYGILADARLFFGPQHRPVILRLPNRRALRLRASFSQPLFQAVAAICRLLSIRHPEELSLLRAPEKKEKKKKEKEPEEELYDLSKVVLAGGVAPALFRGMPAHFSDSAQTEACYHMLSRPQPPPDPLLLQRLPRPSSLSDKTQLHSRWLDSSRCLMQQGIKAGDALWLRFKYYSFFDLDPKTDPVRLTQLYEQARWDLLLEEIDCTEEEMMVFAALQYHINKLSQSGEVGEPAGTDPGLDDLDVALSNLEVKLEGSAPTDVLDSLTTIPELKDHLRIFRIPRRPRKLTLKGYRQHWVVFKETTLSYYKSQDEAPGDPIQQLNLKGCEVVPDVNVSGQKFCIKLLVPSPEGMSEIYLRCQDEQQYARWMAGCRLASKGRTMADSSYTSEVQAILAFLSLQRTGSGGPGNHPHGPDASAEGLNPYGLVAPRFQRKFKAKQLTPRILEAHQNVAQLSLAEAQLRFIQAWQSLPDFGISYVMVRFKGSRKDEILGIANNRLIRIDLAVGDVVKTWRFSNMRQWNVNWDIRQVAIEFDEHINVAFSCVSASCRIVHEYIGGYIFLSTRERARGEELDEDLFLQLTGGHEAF
# UniProt Q6P3S6, sequence (Q6P3S6 whole entry, looked up): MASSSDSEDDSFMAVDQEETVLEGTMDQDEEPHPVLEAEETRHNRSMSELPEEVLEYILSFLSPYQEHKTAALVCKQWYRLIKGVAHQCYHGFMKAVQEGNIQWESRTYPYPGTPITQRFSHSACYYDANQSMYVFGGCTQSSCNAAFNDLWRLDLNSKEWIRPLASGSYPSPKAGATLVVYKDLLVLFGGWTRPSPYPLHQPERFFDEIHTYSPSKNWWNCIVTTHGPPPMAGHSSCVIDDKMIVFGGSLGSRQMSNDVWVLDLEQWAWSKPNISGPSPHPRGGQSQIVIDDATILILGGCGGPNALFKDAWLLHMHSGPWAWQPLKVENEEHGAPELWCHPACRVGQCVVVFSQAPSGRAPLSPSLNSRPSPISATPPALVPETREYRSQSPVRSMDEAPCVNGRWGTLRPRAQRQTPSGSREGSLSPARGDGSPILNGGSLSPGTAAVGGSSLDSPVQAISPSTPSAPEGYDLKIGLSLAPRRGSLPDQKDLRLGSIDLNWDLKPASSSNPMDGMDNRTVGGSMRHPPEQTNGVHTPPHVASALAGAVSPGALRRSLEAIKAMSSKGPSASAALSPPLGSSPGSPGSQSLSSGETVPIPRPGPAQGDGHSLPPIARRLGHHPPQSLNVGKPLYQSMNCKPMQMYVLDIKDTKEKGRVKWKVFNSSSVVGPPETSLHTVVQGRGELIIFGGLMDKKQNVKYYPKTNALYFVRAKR
# UniProt Q9H0R8, sequence (Q9H0R8 whole entry, looked up): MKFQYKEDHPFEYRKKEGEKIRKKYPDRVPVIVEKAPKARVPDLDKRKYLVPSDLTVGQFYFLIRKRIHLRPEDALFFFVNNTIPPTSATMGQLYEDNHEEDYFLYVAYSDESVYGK
# UniProt Q53GQ0, sequence (Q53GQ0 whole entry, looked up): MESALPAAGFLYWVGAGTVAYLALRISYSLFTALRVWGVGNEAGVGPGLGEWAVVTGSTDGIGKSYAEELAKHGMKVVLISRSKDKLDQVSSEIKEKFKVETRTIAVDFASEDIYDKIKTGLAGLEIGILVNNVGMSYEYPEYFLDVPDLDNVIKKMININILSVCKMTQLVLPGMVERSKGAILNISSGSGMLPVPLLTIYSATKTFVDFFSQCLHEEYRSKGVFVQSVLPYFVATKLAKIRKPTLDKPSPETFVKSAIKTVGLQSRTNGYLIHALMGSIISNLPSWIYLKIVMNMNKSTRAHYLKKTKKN
# UniProt O14976, sequence (O14976 whole entry, looked up): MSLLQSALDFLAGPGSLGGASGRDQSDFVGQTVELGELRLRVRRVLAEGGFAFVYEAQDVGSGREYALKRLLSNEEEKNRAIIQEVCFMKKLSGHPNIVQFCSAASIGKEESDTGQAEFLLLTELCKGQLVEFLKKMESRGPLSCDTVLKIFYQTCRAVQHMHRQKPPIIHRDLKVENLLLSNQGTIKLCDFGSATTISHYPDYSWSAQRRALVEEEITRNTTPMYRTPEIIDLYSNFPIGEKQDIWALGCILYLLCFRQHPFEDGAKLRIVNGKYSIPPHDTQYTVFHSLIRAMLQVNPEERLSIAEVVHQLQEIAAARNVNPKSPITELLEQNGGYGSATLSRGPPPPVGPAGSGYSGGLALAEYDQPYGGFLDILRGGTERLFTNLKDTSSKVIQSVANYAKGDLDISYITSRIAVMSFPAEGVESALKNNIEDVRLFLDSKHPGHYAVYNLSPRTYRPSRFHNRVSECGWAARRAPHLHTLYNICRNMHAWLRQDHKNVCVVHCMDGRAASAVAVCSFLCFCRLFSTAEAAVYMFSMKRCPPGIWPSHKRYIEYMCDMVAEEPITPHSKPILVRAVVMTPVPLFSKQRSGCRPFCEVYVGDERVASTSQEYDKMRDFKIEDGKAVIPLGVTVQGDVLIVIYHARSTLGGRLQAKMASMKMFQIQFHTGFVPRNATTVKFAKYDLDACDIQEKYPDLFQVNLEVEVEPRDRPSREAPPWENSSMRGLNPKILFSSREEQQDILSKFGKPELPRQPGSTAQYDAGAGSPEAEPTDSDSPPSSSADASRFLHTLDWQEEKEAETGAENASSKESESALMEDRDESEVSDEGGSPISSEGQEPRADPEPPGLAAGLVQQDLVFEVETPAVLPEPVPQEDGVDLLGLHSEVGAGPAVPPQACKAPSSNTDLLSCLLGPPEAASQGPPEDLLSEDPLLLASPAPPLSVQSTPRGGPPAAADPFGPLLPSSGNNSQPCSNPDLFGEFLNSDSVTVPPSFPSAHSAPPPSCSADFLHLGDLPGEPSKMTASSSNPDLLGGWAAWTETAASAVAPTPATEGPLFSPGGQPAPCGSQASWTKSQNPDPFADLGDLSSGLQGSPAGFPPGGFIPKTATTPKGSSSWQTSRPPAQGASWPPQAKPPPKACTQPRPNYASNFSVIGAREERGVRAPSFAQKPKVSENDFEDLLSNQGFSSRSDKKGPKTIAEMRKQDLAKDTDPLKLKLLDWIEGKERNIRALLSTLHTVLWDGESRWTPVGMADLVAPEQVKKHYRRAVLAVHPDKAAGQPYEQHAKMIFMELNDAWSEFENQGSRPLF
# UniProt Q7Z4H3, sequence (Q7Z4H3 whole entry, looked up): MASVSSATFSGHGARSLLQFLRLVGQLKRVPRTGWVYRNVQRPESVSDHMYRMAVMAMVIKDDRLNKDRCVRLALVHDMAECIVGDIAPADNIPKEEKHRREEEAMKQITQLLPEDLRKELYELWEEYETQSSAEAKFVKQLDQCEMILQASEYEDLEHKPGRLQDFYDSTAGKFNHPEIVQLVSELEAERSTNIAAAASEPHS
# UniProt Q9P2H3, sequence (Q9P2H3 whole entry, looked up): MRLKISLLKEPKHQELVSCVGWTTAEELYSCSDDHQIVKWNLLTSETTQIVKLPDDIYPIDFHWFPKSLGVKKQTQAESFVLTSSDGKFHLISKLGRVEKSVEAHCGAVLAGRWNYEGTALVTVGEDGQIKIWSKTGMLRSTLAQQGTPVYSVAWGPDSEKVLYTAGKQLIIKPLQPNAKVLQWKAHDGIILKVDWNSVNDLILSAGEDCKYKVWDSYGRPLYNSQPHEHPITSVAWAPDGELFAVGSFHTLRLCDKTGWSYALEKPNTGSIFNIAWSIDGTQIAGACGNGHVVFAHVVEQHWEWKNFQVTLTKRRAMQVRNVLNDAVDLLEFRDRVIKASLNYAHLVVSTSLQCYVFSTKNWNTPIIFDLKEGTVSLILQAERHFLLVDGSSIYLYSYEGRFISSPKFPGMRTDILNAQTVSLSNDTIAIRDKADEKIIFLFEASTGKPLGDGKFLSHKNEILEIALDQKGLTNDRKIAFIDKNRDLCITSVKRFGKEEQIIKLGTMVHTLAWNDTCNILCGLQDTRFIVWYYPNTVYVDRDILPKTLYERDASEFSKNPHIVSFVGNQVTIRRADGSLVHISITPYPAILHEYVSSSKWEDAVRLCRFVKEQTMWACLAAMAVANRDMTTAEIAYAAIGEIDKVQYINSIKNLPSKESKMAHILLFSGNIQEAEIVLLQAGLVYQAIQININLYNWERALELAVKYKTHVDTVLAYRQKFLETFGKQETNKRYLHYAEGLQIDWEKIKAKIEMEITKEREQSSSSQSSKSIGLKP
Target,log2 fold change [1],log2 fold change [2],log2 fold change [3],log2 fold change [4],log2 fold change [5],log2 fold change [6],log2 fold change [7],log2 fold change [8],log2 fold change [9],log2 fold change [10],log2 fold change [11],log2 fold change [12],log2 fold change [13],log2 fold change [14],log2 fold change [15],log2 fold change [16],log2 fold change [17],log2 fold change [18],log2 fold change [19],log2 fold change [20]
HSD17B12 (UniProt Q53GQ0),0.069,-0.013,0.03,-0.169,0.003,0.135,0.103,0.045,0.369 (active),0.102,0.046,0.191,0.012,-0.061,0.063,0.371 (active),-0.018,0.055,-0.009,0.243
IFT80 isoform 3 (UniProt Q9P2H3),-0.128,-0.043,0.003,-0.066,-0.039,0.01,-0.07,0.04,-0.038,0.034,-0.019,-0.01,0.069,-0.031,0.057,0.053,-0.071,0.05,0.069,-0.051
FERMT3 (UniProt Q86UX7),0.046,-0.037,0.033,-0.068,-0.104,0,-0.007,0.001,-0.006,0.009,0.038,-0.091,0.02,-0.04,0.005,-0.064,0.022,0.057,0.001,-0.04
GTF2H3 (UniProt Q13889),-0.031,0.062,-0.04,-0.077,-0.155,0.016,0,0.041,0.056,-0.089,0.061,0.049,-0.012,-0.003,-0.047,-0.012,-0.031,-0.2,0.021,0.023
FBXO42 (UniProt Q6P3S6),-0.037,0.011,0.025,0.009,0.047,-0.054,0.036,0.07,0.063,-0.088,0.077,0.4 (active),0.127,-0.064,0.076,-0.022,0.105,0.063,0.01,-0.015
HDDC2 (UniProt Q7Z4H3),-0.098,-0.037,0.049,-0.068,0.04,-0.05,-0.022,0.068,0.037,0.064,0.044,-0.058,0.106,-0.103,0.04,0.032,0.026,0.024,0.031,0.228
GABARAPL1 isoform 2 (UniProt Q9H0R8),0.053,-0.054,0.024,-0.112,0.024,0.007,0.021,-0.01,-0.026,0.115,0.105,-0.344 (active),0.048,-0.045,0.057,0.078,-0.008,0.026,-0.034,-0.315 (active)
GAK (UniProt O14976),-0.013,0.024,0.033,-0.748,-0.025,1.44,0.84,-0.107,0.143,0.226,0.49,0.115,-0.081,1.26,-0.245,0.02,0.223,-0.121,0.206,-0.157
